Among the data in PubChem BioAssay (EPA / NIEHS) are outcome and AC50 values, retold here.

What is called AC50 is the concentration at which the activity in the assay is half-maximal.

The source made the active and inactive calls. The calls were made as follows: active = hit-call score of the fitted dose curve at least 0.9, where 1 is the maximum; inactive = score below 0.9.

Read-out in this experiment: MYC, MYC (gene 4609)
The experiment can be described thus: LTEA_HepaRG_MYC: Life Technologies and Expression Analysis (LTEA) Assay for MYC using HepaRG (AID 2283518). Particulars: mRNA level, 48 h; actives raise or lower the signal. On the procedure:
LTEA_HepaRG is a cell based, multiplexed-readout assay that uses HepaRG, a human liver cell line, with measurements taken at 48 hours after chemical dosing on a 96-well plate.LTEA_HepaRG_MYC is one of 102 assay component(s) measured in the LTEA HepaRG cell culture assay. It is a marker of Cell proliferation, survival, death.Data from the assay component LTEA_HepaRG_MYC was analyzed into 1 endpoint. This assay endpoint, LTEA_HepaRG_MYC, was analyzed with bidirectional fitting relative to DMSO as the negative control and baseline of activity. Using a type of inducible reporter, measures of mRNA induction for gain or loss-of-signal activity can be used to understand regulation of transcription factor activity. To generalize the intended target to other relatable targets, this assay endpoint is annotated to the dna binding intended target family, where the subfamily is basic helix-loop-helix leucine zipper.
A total of 1060 chemcials from the ToxCast library were tested in eight-point concentration-response experiments. Cell culture and cytotoxicity assays were conducted at Thermo Fisher Scientific's Custom Services facility (Madison, WI). A single lot of human HepaRG cells (Thermo Fisher Scientific, Frederick, MD) was used for the cell culture experiments. 96-well format collagen type I coated plates of human HepaRG cells were prepared using established methods. Briefly, cryopreserved HepaRG cells were thawed, plated at a density of approximately 100,000 cells/well in HepaRG Thaw, Plate, and General Purpose media (HPRG770, Thermo Fisher Scientific), and incubated for 48 hours. 0.5% DMSO was selected as vehicle control to balance the requisite need of DMSO in HepaRG cultures to maintain differentiation (for example, baseline metabolism, proportions of hepatocytes vs. cholangiocytes), while enabling further hepatic receptor pathway activation (for example, PXR and CAR) in response to chemical exposure. 48 hours after plating, the culture medium was replaced with HepaRG Serum-Free Incudtion Media. Cells were exposed to each test chemical in duplicate and maintained in CO2 incubators for another 48 hours. Chemical plates were thawed to room temperature and 200x concentrations of treatment groups were prepared. 8-point conentration-reponse curves were made with the highest exposure at 100 uM, followed by half-log dilutions, all in 0.5% DMSO. Each test plate contained variouse controls, induction positive controls (1mM phenobarbital), cytotoxicity positive controls ([…] aflatoxin B1), vehicle controls (0.5% DMSO), and total lysis controls (0.5% DMSO). Cell morphology images were taken using an Essen IncuCyte FLR automated microscope, with six 96-well plates imaged in about 24 minutes. Images were captured and exported and JPEG files. Spent culture media was transfered to black-well plates for the LDH assay, and remaining media was sorted at -80 C for later use. Cells were treated with RLT buffer and frozen until shipped for gene expression analysis. Total RNA was isolated from the cell suspension in 75 uL of Buffer RLT (Qiagen, Germantown, MD 20874) by Quintiles/Expression Analysis (Durham, NC) using a custom isolation procedure. Total RNA from each plate well was transferred to a preamplification plate. Fluidigm's 96.96 Dynamic ArrayTM (Fluidigm, Amsterdam, the Netherlands) technology was used for gene expression analyses by quantitative reverse transcription polymerase chain reaction (qRT-PCR, performed by Quintiles/Expression Analysis, Durham, NC)89. Standard TaqManTM Assays (Applied Biosystems/ThermoFisher Scientific, Foster City, CA) were used to assess the expression of 93 genes selected based on their selectivity and sensitivity to important hepatic receptors known to be modulated by environmental chemicals; importance in human hepatocyte functionality; and hepatotoxicity. […]
As for `Cc1nc(N(C)C)nc(OC(=O)N(C)C)c1C`, the result was inactive.
For the compound `N#Cc1c(Cl)cccc1Cl`, the result was inactive.
In the case of `O=P(O)(O)CCCl`, the call was inactive.
The same measure, in the same setting: with `CCCN(CC)CC1COC2(CCC(C(C)(C)C)CC2)O1` (stereo not given) the entry was “inactive”.
As to `CO/N=C(/C1=NOCCO1)c1ccccc1Oc1ncnc(Oc2ccccc2Cl)c1F`, the concentration at half-maximal activity (AC50) is 29.9 µM (active).
On the same count and under the same terms, to `CCOP(=O)(OCC)Oc1nc(Cl)c(Cl)cc1Cl` belongs 49.8 µM (active).
As to `CC(C)Oc1cccc(NC(=O)c2ccccc2C(F)(F)F)c1`, the result was inactive.
The same measure, in the same setting: with `CS(=O)(=O)c1ccc(C(=O)C2C(=O)CCCC2=O)c([N+](=O)[O-])c1` the entry was “inactive”; with `CSC(=O)c1c(C(F)F)nc(C(F)(F)F)c(C(=O)SC)c1CC(C)C`, “inactive”; with `Cc1c(COC(=O)[C@@H]2[C@H](/C=C(\Cl)C(F)(F)F)C2(C)C)cccc1-c1ccccc1`, “inactive”.
On the same count and under the same terms, to `CCSC(=O)N1CCCCCC1` belongs “inactive”; to `Cc1cnc(C2=NC(C)(C(C)C)C(=O)N2)c(C(=O)O)c1` (stereo not given), “inactive”.
The same measure, in the same setting: to `COCC(C)N(C(=O)CCl)c1c(C)csc1C` (stereo not given) belongs “inactive”; to `CNC(=O)Oc1cccc2ccccc12`, “inactive”; to `CN=C=S`, “inactive”.
For the compound `CCOC(=O)C(C)OC(=O)c1cc(Oc2ccc(C(F)(F)F)cc2Cl)ccc1[N+](=O)[O-]` (stereo not given), the result was inactive.
Still for that read-out and setting: with `CN/C(=N\[N+](=O)[O-])NCc1cnc(Cl)s1` the entry was “inactive”.
As for `CCCCC(O)(Cn1cncn1)c1ccc(Cl)cc1Cl` (stereo not given), the AC50 was 74.7 µM (active).
Turning to `CC1(C)C(C(=O)OC(C#N)c2cccc(Oc3ccccc3)c2)C1(C)C` (stereo not given), the outcome was inactive.
Still for that read-out and setting: with `O=C(Nc1ccccc1-c1ccc(Cl)cc1)c1cccnc1Cl` the entry was “inactive”.
The same measure, in the same setting: to `CCOc1nc(F)cc2nc(S(=O)(=O)Nc3c(Cl)cccc3Cl)nn12` belongs “inactive”; to `CCCCC(C#N)(Cn1cncn1)c1ccc(Cl)cc1` (stereo not given), “inactive”.
As for `CC1(C)CON(Cc2ccccc2Cl)C1=O`, the compound was called inactive.
For the compound `CCOP(=S)(OCC)Oc1nc(Cl)n(C(C)C)n1`, the compound was classed as inactive.
As to `CCC(C)n1c(=O)[nH]c(C)c(Br)c1=O` (stereo not given), the concentration at half-maximal activity (AC50) is 24.8 µM (active).
Still for that read-out and setting: to `Cn1c(-c2ccccc2)cc(-c2ccccc2)[n+]1C` belongs 3.12 µM (active).
With `COCc1cnc(C2=NC(C)(C(C)C)C(=O)N2)c(C(=O)O)c1` (stereo not given), the call was inactive.
With `COc1cc(Cl)c(OC)cc1Cl`, the compound was classed as inactive.
As for `CC(C)N1C(=O)c2ccccc2NS1(=O)=O`, the outcome was inactive.
On the same count and under the same terms, to `COC(=O)c1c(C(F)F)nc(C(F)(F)F)c(C2=NCCS2)c1CC(C)C` belongs “inactive”.
On the same count and under the same terms, to `CS(=O)(=O)c1cc(C(F)(F)F)ccc1C(=O)c1cnoc1C1CC1` belongs “inactive”; to `CCN(CC)C(=O)C(C)Oc1cccc2ccccc12` (stereo not given), “inactive”.
For the compound `COP(=S)(OC)Oc1ccc([N+](=O)[O-])c(C)c1`, the compound was called inactive.
As for `Nc1c(Cl)c(F)nc(OCC(=O)O)c1Cl`, the compound was called inactive.
For `O=C(O)c1c(Cl)ccc2cc(Cl)cnc12`, the result was inactive.
Regarding `CCNC(=O)NC(=O)C(C#N)=NOC`, the outcome was inactive.
For `CC1(C)CCC(=Cc2ccc(Cl)cc2)C1(O)Cn1cncn1` (stereo not given), the result was inactive.
On to `CC(C)C1(C)N=C(c2ncccc2C(=O)O)NC1=O` (stereo not given), for which the compound was called inactive.
Still for that read-out and setting: to `O=c1n(Cl)c(=O)n(Cl)c(=O)n1Cl` belongs “inactive”; to `CNC(=O)N(C)c1nnc(C(C)(C)C)s1`, “inactive”.
